According to PubChem BioAssay (NCATS):
Inconclusive results are not listed. Activity calls are given as the source filed them. Calls follow the shape of the dose curve; as a rule, active = well fitted cell-killing curve with a large enough effect; inconclusive = small, poorly fitted or top-dose-only effect; inactive = no such curve, though single readings can be large or run the other way.
Potency is read from the fitted curve at half-maximal effect.

Assay: qHTS of pediatric cancer cell lines to identify multiple opportunities for drug repurposing: Primary screen for OHS-50 cells (AID 1347103); also: nearly all actives have a fitted effect of over 40% in size
Conditions: OHS-50 osteosarcoma viability, CellTiter-Glo luminescence, 48 h; series mostly up to 57.3 µM; activity change, negative = cytotoxic: at the top concentration
Excerpt: Drug repurposing or repositioning has been offered as a strategy for drug development in oncology programs. This approach has special potential for childhood cancers and other rare or orphan diseases, where the expected return on new drug development has been a disincentive to pharmaceuticals.
In this project we exploit the poly-pharmacology of drugs to discover new indications via phenotypic screening of a panel of 19 well-characterized cell lines derived from solid tumors seen in children and adolescents. The goal is to identify approved drugs with previously unrecognized anticancer properties that has the potential to reveal new mechanisms and biological processes involved in carcinogenesis or drug resistance. We employed a titration-based paradigm (quantitative high-throughput screening or qHTS), where all compounds were tested at multiple concentrations for their effect on cell viability. Concentration-response curves (CRCs) were derived directly from the primary screen, and both potency and efficacy values were used to identify compounds with robust bioactivity profiles. We screened the NIH Chemical Genomics Center (NCGC) Pharmaceutical Collection (NPC) and Mechanism Interrogation Plate (MIPE) small molecule collections of approved and investigational compounds against these cell lines; and measured metabolically active cells after 48 hours of compound treatment as a proxy for cell viability.
Assay Submitter: Nathalia J. Martinez, National Center for Advancing Translational Sciences, National Institutes of Health, Rockville, MD, USA; email: natalia.martinez@nih.gov
[1] Shen, M et al. Quantitative high-throughput phenotypic screening of pediatric cancer cell lines identifies multiple opportunities for drug repurposing. Oncotarget 2017 Dec 19;9(4):4758-4772. PMID 29435139.
The cells were obtained from University of North Carolina (UNC), Pediatric Preclinical Testing Program (PPT), and Coriell Institute (CI).
qHTS cell viability assay:
Cells were assayed in growth media at a density of 500-1,000 cells/well. Five microliters of cells were dispensed into 1,536-well, white, solid-bottom, TC-treated plates (Greiner Bio One) using a multidrop dispenser and incubated at 37 degrees C, 5% CO2, under a humidified atmosphere for 5 hours. Twenty-three nanoliters of compounds and controls (neutral control DMSO or positive control bortezomib at final concentration of 2.3 µM) were subsequently transferred by Kalypsys pintool. For primary screens, the MIPE collection was tested at 11-point dilutions (final concentrations range from 0.78 nM to 46 µM) and the NPC collection at 8-point dilutions (final concentrations range from 0.59 nM to 46 µM). Compounds tested in follow-up screens were assayed at 11-point dilutions. Cells were incubated for 48 hours, followed by addition of 3 µL of CellTiter-Glo (Promega). After a 15 min incubation at room temperature, samples were analyzed for luminescence intensity using a ViewLux High-throughput CCD imager equipped with clear filters.
In the case of CC(NCc1ccc2c(c1)nc(NC(=O)c1ccc(-c3cn[nH]c3)s1)n2CC(C)(C)O)C(C)(C)C (stereo not given), the Potency is reported as 0.485 µM (active). In the case of CC(C)(C)OC(=O)Nc1ccc(-c2cc(C(=O)NCCCCCCC(=O)NO)no2)cc1, the Potency is reported as 4.32 µM (active). With CC(C)Nc1cc(C(F)(F)F)cc2nc(NC(=O)c3cccnc3)nn12 the “activity change, negative = cytotoxic” value was -2.48% (inactive). With COc1cc2c(Oc3ccc(-c4cnc(Nc5ccc(F)cc5)n(C)c4=O)cc3F)ccnc2cc1OCCCN1CCOCC1 the Potency was 0.306 µM (active). With C[C@@]12O[C@@H](C[C@]1(O)CO)n1c3ccccc3c3c4c(c5c6ccccc6n2c5c31)CNC4=O the Potency was 0.217 µM (active). With CS(=O)(=O)N1CCN(Cc2cc3nc(-c4cccc5[nH]ncc45)nc(N4CCOCC4)c3s2)CC1 the Potency was 0.0769 µM (active). In the case of O=C(Nc1cn[nH]c1-c1nc2ccc(CN3CCOCC3)cc2[nH]1)NC1CC1, the Potency is reported as 1.53 µM (active). For CC(C)c1nn(-c2c(Cl)cccc2Cl)c2nc(Cc3ccc(OCCO)cc3)[nH]c(=O)c12, the Potency was 0.0544 µM (active). In the case of COC(=O)Nc1ccc(-c2nc(N3CCOCC3)c3cnn(C4CCN(Cc5cccnc5)CC4)c3n2)cc1, the Potency is reported as 0.109 µM (active). With CC[C@@H]1C(=O)N(C)c2cnc(Nc3ccc(C(=O)NC4CCN(C)CC4)cc3OC)nc2N1C1CCCC1 the Potency was 0.0544 µM (active). With c1nc2nc(Nc3ccc(N4CCOCC4)cc3)nc(NC3CCCCC3)c2[nH]1 the Potency was 2.17 µM (active). In the case of COc1cc2c(Oc3ccc(NC(=O)C4(C(=O)Nc5ccc(F)cc5)CC4)cc3F)ccnc2cc1OCCCN1CCOCC1, the Potency is reported as 0.385 µM (active). With C=C1C(=CC=C2CCC[C@]3(C)[C@@H]([C@H](C)C=C[C@H](C)C(C)C)CC[C@@H]23)C[C@@H](O)C[C@@H]1O the Potency was 0.685 µM (active). With C1=CCOCc2cc(ccc2OCCN2CCCC2)Nc2nccc(n2)-c2cccc(c2)OCC1 the Potency was 2.17 µM (active). With O=C(NC1CCNCC1)c1[nH]ncc1NC(=O)c1c(Cl)cccc1Cl the Potency was 0.968 µM (active). With C=C1C(=CC=C2CCCC3(C)[C@@H]([C@H](C)C=CC=CC(O)(CC)CC)CC[C@@H]23)C[C@@H](O)C[C@@H]1O (stereo not given in full) the Potency was 24.3 µM (active). For O=C(O)CO.[NH2-].[NH2-].[Pt+2], the “activity change, negative = cytotoxic” value was 19.7% (inactive). With CCOc1ccccc1OCCNC(C)Cc1ccc(OC)c(S(N)(=O)=O)c1 (stereo not given) the “activity change, negative = cytotoxic” value was -18.5% (inactive). For CN1CCN(Cc2ccc(NC(=O)Nc3ccc(Oc4cc(NC(=O)C5CC5)ncn4)cc3)cc2C(F)(F)F)CC1, the Potency was 0.485 µM (active). For CC1COC2(CCN(c3nc(=O)c4cc(C(F)(F)F)cc([N+](=O)[O-])c4s3)CC2)O1 (stereo not given), the “activity change, negative = cytotoxic” value was 24.1% (inactive). For CC(C)c1cc(-c2n[nH]c(=O)n2-c2ccc3c(ccn3C)c2)c(O)cc1O, the Potency was 0.153 µM (active). For COc1ccc(-c2cc3c(C)nc(N)nc3n(C3CCC(OCCO)CC3)c2=O)cn1 (stereo not given), the Potency was 0.0077 µM (active). With CNC(=O)c1c(F)cccc1Nc1nc(Nc2cc3c(cc2OC)CCN3C(=O)CN(C)C)nc2[nH]ccc12 the Potency was 0.344 µM (active). For CCN1CCN(Cc2ccc(-c3cc4c(N[C@H](C)c5ccccc5)ncnc4[nH]3)cc2)CC1, the Potency was 0.153 µM (active). In the case of Clc1cccc(-c2nnnn2Cc2cccnc2)c1Cl, the “activity change, negative = cytotoxic” value is reported as -3.48% (inactive). With O=C(O)CCCc1c[nH]c2ccccc12 the “activity change, negative = cytotoxic” value was 13.2% (inactive). In the case of CC(O)C1C(=O)N2C(C(=O)O)=C(SC3CNC(C(=O)N(C)C)C3)C(C)C12 (stereo not given), the “activity change, negative = cytotoxic” value is reported as 11.3% (inactive). With O=C(Nc1ncc(-c2cc(C(F)F)nn2-c2c(Cl)cccc2Cl)s1)C1CC1 the Potency was 0.432 µM (active). With COc1cc(Nc2ncc(F)c(Nc3ccc4c(n3)N(COP(=O)(O)O)C(=O)C(C)(C)O4)n2)cc(OC)c1OC the Potency was 1.22 µM (active). For Cc1ccc(C(=O)Nc2ccc(CN3CCN(C)CC3)c(C(F)(F)F)c2)cc1C#Cc1cnc2cccnn12, the Potency was 1.09 µM (active). With CC1(C)CC(=O)c2c(C(F)(F)F)nn(-c3ccc(C(N)=O)c(NC4CCC(OC(=O)CN)CC4)c3)c2C1 (stereo not given) the Potency was 0.306 µM (active). In the case of COC(=O)c1ccc2c(C(=Nc3ccc(N(C)C(=O)CN4CCN(C)CC4)cc3)c3ccccc3)c(O)[nH]c2c1, the Potency is reported as 5.44 µM (active). For O=C(C=Cc1c(C(=O)O)[nH]c2cc(Cl)cc(Cl)c12)Nc1ccccc1, the “activity change, negative = cytotoxic” value was 14.1% (inactive). For CCN(CC)CCNC(=O)c1ccc2nc(-c3ccccc3)c(-c3ccc(CN4CCC(n5c(=O)[nH]c6ccccc65)CC4)cc3)nc2c1, the Potency was 3.43 µM (active). For Cc1cc(CN2CCN(c3c(Br)cnc4nc(-c5ccc(N6CCN(C)CC6)cc5)[nH]c34)CC2)no1, the Potency was 30.6 µM (active). In the case of CC1(C)CCC(c2ccc(Cl)cc2)=C(CN2CCN(c3ccc(C(=O)NS(=O)(=O)c4ccc(N[C@H](CCN5CCOCC5)CSc5ccccc5)c(S(=O)(=O)C(F)(F)F)c4)cc3)CC2)C1, the Potency is reported as 5.44 µM (active). With C[C@@H]1COC(Nc2ccc3ncnc(Nc4ccc(OCc5nccs5)c(Cl)c4)c3c2)=N1 the Potency was 21.7 µM (active). In the case of O=C(c1cncc(Br)c1)N1CCC(N2CCCC2)CC1, the “activity change, negative = cytotoxic” value is reported as 6.74% (inactive). For COc1cc2c(NC3CCN(C(C)C)CC3)nc(C3CCCCC3)nc2cc1OCCCN1CCCC1, the Potency was 19.3 µM (active). For Cc1ccc(NC(=O)C2(c3ccc4c(c3)OC(F)(F)O4)CC2)nc1-c1cccc(C(=O)O)c1, the Potency was 0.0544 µM (active).
